# Reference: PubChem BioAssay (Tox21)
# Inconclusive results are not listed. Where a call stands in place of a potency, no number is given. Activity calls are given as the source filed them. Unless noted, calls come from the whole dose curve; as a rule, active = well fitted curve in the direction sought with a large enough effect in the repeat runs; inconclusive = weak or mixed curves; inactive = no such curve, though single readings can be large; an effect the other way counts as inactive or inconclusive.
# Key:
# [1] = qHTS assay to identify aromatase inhibitors - cell viability counter screen (AID 743084);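 note: cells stimulated with testosterone during compound exposure; nearly all actives have a fitted effect of over 55% in size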
# [2] = target: Aryl hydrocarbon receptor (Homo sapiens) (UniProt P35869); test: qHTS assay to identify small molecule that activate the aryl hydrocarbon receptor (AhR) signaling pathway (AID 743085); note: nearly all actives have a fitted effect of over 15% in size; note: potency is the fitted concentration of half-maximal effect;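 for activation: HG2L7.5c1 human HepG2 liver cells with stably integrated DRE-driven firefly reporter; series mostly up to about 70 µM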
# Aryl hydrocarbon receptor (Homo sapiens), sequence (P35869 whole entry, looked up): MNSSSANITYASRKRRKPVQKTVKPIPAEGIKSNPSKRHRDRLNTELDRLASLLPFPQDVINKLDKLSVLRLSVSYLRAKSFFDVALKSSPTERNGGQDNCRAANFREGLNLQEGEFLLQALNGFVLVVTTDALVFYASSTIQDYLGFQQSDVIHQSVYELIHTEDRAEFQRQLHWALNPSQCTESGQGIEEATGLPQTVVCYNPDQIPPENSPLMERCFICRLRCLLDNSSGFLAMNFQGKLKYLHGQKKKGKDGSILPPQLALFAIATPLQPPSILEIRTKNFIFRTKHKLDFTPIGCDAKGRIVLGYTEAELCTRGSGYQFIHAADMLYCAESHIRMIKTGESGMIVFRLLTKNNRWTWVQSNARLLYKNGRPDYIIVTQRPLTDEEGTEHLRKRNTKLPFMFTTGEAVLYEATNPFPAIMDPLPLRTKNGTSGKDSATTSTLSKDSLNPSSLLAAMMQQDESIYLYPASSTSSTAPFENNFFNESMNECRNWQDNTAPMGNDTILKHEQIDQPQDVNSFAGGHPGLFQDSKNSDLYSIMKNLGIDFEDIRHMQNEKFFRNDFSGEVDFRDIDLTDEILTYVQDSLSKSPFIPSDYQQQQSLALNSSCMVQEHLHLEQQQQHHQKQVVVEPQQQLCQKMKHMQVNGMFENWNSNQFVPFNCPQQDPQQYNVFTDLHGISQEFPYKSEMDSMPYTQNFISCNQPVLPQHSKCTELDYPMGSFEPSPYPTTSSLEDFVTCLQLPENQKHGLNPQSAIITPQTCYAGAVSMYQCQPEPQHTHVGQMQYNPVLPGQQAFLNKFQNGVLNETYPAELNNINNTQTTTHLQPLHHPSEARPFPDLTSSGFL
# In short: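 Luminescence read-out: ONE-Glo reagent, 30 min at room temperature, in HG2L7.5c1 HepG2 reporter cells treated 24 h at 37C. Viability was measured beforehand by CellTiter-Fluor fluorescence after 30 min at 37C.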
# [3] = qHTS assay to identify small molecule that activate the aryl hydrocarbon receptor (AhR) signaling pathway - cell viability counter screen (AID 743086);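 note: HepG2 liver cells carrying the AhR DRE luciferase reporter; series mostly up to about 70 µM; nearly all actives have a fitted effect of over 45% in size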
# In short: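 HepG2-AhR-luc (HG2L7.5c1) cells, 4000/well, treated 24 h at 37 C with compound; viability measured as CellTiter-Fluor fluorescence after 30 min in the same wells as the luciferase read.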
# [4] = target: Peroxisome proliferator-activated receptor gamma (Homo sapiens) (UniProt P37231); test: qHTS assay to identify small molecule agonists of the peroxisome proliferator-activated receptor gamma (PPARg) signaling pathway (AID 743094; active = well fitted activation curve with a large enough effect in the signal ratio in the repeat runs, not every such curve was filed as active; the % refers to the signal ratio)
# Peroxisome proliferator-activated receptor gamma (Homo sapiens), sequence (P37231 whole entry, looked up): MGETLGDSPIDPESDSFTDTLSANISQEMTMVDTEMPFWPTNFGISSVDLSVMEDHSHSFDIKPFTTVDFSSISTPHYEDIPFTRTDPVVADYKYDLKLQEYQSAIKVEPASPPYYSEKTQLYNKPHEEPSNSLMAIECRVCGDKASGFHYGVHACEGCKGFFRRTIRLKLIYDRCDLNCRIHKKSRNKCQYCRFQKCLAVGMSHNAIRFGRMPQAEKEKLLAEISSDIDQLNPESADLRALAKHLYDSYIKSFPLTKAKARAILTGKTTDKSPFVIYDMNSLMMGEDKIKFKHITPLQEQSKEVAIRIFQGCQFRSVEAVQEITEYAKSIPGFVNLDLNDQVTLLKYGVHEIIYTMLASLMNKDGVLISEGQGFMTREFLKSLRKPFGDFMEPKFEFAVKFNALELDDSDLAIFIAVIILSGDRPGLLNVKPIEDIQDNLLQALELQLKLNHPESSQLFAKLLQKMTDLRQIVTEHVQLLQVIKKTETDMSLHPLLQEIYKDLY
# In short: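 GeneBLAzer PPARg UAS-bla HEK293H cells were plated, rested 5 h, then exposed to compounds for 17 h at 37C. Beta-lactamase activity was read by LiveBLAzer B/G FRET substrate fluorescence after 1 h at room temperature.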
# [5] = target: Peroxisome proliferator-activated receptor gamma (Homo sapiens) (UniProt P37231); test: qHTS assay to identify small molecule antagonists of the peroxisome proliferator-activated receptor gamma (PPARg) signaling pathway (AID 743191; calls by dose curve; note: series mostly up to about 63 µM; nearly all actives have a fitted effect of over 30% in size)
# In short: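 GeneBLAzer PPARg UAS-bla HEK293H cells, 5 h post-plating, exposed to compounds 17 h at 37C. LiveBLAzer B/G FRET substrate added for 1 h at room temperature; beta-lactamase reporter read by fluorescence intensity.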
# [6] = qHTS assay to identify small molecule antagonists of the peroxisome proliferator-activated receptor gamma (PPARg) signaling pathway - cell viability counter screen (AID 743194); note: nearly all actives have a fitted effect of over 55% in size
# In short: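 Cytotoxicity counter screen in PPARg-bla HEK293H cells, same wells as reporter assay. Compounds plus 50 nM rosiglitazone (final) for 17 h at 37 C, then viability read by CellTiter-Glo luminescence.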
# [7] = qHTS assay for small molecule agonists of the antioxidant response element (ARE) signaling pathway (AID 743202; active = well fitted activation curve with a large enough effect in the signal ratio in the repeat runs, not every such curve was filed as active; the % refers to the signal ratio)
# In short: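 Agonist mode reporter screen: HepG2 cells with ARE-controlled beta-lactamase are incubated with test compounds for 16 h at 37 C, and beta-lactamase activity is measured as fluorescence of cleaved B/G FRET substrate.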
# [8] = qHTS assay for small molecule agonists of the antioxidant response element (ARE) signaling pathway - cell viability counter screen (AID 743203; calls by dose curve; note: nearly all actives have a fitted effect of over 55% in size)
# In short: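 ARE-bla HepG2 cells were plated, rested 5 h at 37C/5% CO2, then exposed to compounds in DMSO for 16 h. Viability was read as CellTiter-Glo luminescence after 30 min at room temperature, in the same wells as the ARE screen.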
# [9] = qHTS assay for small molecule activators of the heat shock response signaling pathway - cell viability counter screen (AID 743209); note: nearly all actives have a fitted effect of over 50% in size
# In short: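 HSE-bla HeLa cells plated overnight, then exposed to Tox21 compounds (23 nL in DMSO) for 5 h at 37 C. After the bla reporter read, CellTiter-Glo was added in the same wells and luminescence read after 30 min at room temperature.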
# [10] = qHTS assay for small molecule activators of the heat shock response signaling pathway (AID 743210; active = well fitted activation curve with a large enough effect in the signal ratio in the repeat runs, with a control signal flat, not every such curve was filed as active; the % refers to the signal ratio;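 note: HeLa cells with beta-lactamase reporter driven by heat shock elements; series mostly up to about 63 µM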)
# In short: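 Quantitative high-throughput format using an engineered HeLa line in which heat shock response elements drive beta-lactamase; after 5 h with compound, cells received a B/G FRET substrate and fluorescence was read.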
# [11] = qHTS assay to identify small molecule agonists of the peroxisome proliferator-activated receptor delta (PPARd) signaling pathway - cell viability counter screen (AID 743211); note: nearly all actives have a fitted effect of over 55% in size
# In short: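 Read-out: CellTiter-Glo luminescence, 30 min RT, measured in the same wells as the beta-lactamase reporter. Cells: GeneBLAzer PPAR delta UAS-bla HEK293H, 3000 cells/well, compound exposure 17 h at 37C.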
# [12] = qHTS assay to identify small molecule antagonists of the peroxisome proliferator-activated receptor delta (PPARd) signaling pathway - cell viability counter screen (AID 743213); note: nearly all actives have a fitted effect of over 50% in size
# In short: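 Same-well viability: cells pre-incubated 5 h, dosed with compound plus 300 nM L165041, kept 17 h at 37 C, FRET substrate 2 h RT, then CellTiter-Glo 30 min RT and luminescence.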
# [13] = qHTS assay to identify small molecule agonists of the farnesoid-X-receptor (FXR) signaling pathway - cell viability counter screen (AID 743218); note: nearly all actives have a fitted effect of over 45% in size
# In short: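 FXR-UAS-bla HEK 293T cells exposed to compounds for 16 h at 37C. Cytotoxicity read in the same wells by CellTiter-Glo luminescence after 30 min at room temperature, following the beta-lactamase FRET read.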
# [14] = qHTS assay to identify small molecule antagonists of the farnesoid-X-receptor (FXR) signaling pathway - cell viability counter screen (AID 743221; active = well fitted cell-killing curve with a large enough effect in the repeat runs, not every such curve was filed as active; note: nearly all actives have a fitted effect of over 50% in size)
# In short: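 HEK 293T FXR-bla cells, 5 h pre-incubation; compound + CDCA 50 uM final, 16 h, 37 C; beta-lactamase FRET read first, then CellTiter-Glo luminescence, 30 min RT.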
# [15] = target: Peroxisome proliferator-activated receptor delta (Homo sapiens) (UniProt Q03181); test: qHTS assay to identify small molecule agonists of the peroxisome proliferator-activated receptor delta (PPARd) signaling pathway (AID 743212; calls by dose curve)
# Peroxisome proliferator-activated receptor delta (Homo sapiens), sequence (Q03181 whole entry, looked up): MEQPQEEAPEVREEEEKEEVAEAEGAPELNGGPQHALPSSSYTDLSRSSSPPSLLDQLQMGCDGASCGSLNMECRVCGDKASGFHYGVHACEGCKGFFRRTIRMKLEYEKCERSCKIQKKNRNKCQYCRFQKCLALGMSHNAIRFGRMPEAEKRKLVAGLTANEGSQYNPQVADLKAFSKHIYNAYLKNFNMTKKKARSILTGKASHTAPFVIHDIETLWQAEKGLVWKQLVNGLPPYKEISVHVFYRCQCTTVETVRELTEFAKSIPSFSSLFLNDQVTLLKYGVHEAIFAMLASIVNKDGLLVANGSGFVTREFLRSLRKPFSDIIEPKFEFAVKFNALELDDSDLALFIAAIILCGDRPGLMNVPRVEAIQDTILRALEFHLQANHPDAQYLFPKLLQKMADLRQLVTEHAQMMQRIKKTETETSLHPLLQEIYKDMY
# In short: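 Quantitative high-throughput agonist screen in a HEK293H beta-lactamase reporter line under UAS control. Compounds in DMSO, at 37 C. Fluorescence read after 2 h with FRET substrate at room temperature.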
# [16] = target: Peroxisome proliferator-activated receptor delta (Homo sapiens) (UniProt Q03181); test: qHTS assay to identify small molecule antagonists of the peroxisome proliferator-activated receptor delta (PPARd) signaling pathway (AID 743215; active = well fitted inhibition curve with a large enough effect in the signal ratio in the repeat runs, not every such curve was filed as active; the % refers to the signal ratio;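 note: cells stimulated with agonist L165041 at 300 nM final during compound exposure; series mostly up to about 62 µM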)
# In short: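 PPARd-bla HEK293H cells (UAS-bla reporter) preincubated 5 h, then given compound plus 300 nM final L165041 agonist for 17 h at 37 C. Beta-lactamase activity read by LiveBLAzer B/G FRET substrate fluorescence after 2 h at room temperature.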
# [17] = target: Bile acid receptor (Homo sapiens) (UniProt Q96RI1); test: qHTS assay to identify small molecule antagonists of the farnesoid-X-receptor (FXR) signaling pathway (AID 743217; active = well fitted inhibition curve with a large enough effect in the signal ratio in the repeat runs, not every such curve was filed as active; the % refers to the signal ratio)
# Bile acid receptor (Homo sapiens), sequence (Q96RI1 whole entry, looked up): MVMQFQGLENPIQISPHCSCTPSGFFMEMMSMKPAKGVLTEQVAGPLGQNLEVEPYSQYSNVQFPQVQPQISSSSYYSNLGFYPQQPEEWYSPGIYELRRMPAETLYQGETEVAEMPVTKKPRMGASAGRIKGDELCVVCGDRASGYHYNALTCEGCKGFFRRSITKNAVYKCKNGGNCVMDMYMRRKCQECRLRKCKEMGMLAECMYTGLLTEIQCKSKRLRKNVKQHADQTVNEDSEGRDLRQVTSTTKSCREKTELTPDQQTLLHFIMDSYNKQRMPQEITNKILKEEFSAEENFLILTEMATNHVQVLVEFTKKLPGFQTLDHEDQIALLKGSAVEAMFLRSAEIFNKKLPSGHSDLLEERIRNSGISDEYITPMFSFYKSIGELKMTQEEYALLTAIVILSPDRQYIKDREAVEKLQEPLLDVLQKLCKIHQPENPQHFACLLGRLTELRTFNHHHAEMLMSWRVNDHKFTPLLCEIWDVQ
# In short: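 FXR-UAS-bla HEK 293T cells (beta-lactamase reporter) given compound plus chenodeoxycholic acid (50 uM final), 16 h at 37C. LiveBLAzer B/G FRET substrate added for 2 h at room temperature; fluorescence read.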
# [18] = target: Bile acid receptor (Homo sapiens) (UniProt Q96RI1); test: qHTS assay to identify small molecule agonists of the farnesoid-X-receptor (FXR) signaling pathway (AID 743220; active = well fitted activation curve with a large enough effect in the signal ratio in the repeat runs, not every such curve was filed as active; the % refers to the signal ratio)
# In short: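 Beta-lactamase reporter under UAS control in GeneBLAzer FXR HEK 293T cells (5000/well) measured with LiveBLAzer FRET substrate after 2 h at room temperature. Compound exposure lasted 16 h at 37C.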
# [19] = target: Vitamin D3 receptor (Homo sapiens) (UniProt P11473); test: qHTS assay to identify small molecule agonists of the vitamin D receptor (VDR) signaling pathway (AID 743222; calls by dose curve)
# Vitamin D3 receptor (Homo sapiens), sequence (P11473 whole entry, looked up): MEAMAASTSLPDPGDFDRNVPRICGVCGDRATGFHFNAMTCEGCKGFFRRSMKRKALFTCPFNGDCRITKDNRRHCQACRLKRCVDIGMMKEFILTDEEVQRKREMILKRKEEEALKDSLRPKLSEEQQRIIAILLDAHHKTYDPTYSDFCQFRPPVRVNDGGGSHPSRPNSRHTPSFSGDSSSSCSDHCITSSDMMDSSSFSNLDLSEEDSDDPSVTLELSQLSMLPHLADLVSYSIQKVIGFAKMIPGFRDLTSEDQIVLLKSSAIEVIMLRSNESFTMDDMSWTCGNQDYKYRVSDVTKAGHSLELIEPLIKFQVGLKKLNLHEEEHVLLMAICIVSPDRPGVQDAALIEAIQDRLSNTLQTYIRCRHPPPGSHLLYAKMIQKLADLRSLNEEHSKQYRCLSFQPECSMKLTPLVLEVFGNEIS
# In short: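 VDR-bla cells plated 4 h at 37 C, then exposed to compounds for 16 h at 37 C. Beta-lactamase reporter activity measured by fluorescence after 2 h room-temperature loading with LiveBLAzer B/G FRET substrate.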
# [20] = target: Vitamin D3 receptor (Homo sapiens) (UniProt P11473); test: qHTS assay to identify small molecule antagonists of the vitamin D receptor (VDR) signaling pathway (AID 743223; active = well fitted inhibition curve with a large enough effect in the signal ratio in the repeat runs, not every such curve was filed as active; the % refers to the signal ratio)
# In short: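 Beta-lactamase reporter read-out: FRET substrate fluorescence after 2 h at room temperature, following 16 h exposure of VDR-bla cells to test compound plus 3 nM (final) 1alpha,25-dihydroxyvitamin D3 agonist at 37C.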
Compound,Potency [1],Potency [2],Potency [3],outcome [4],Potency [5],outcome [6],Potency [7],outcome [8],outcome [9],outcome [10],outcome [11],outcome [12],Potency [13],outcome [14],outcome [15],outcome [16],outcome [17],outcome [18],outcome [19],outcome [20]
OC(CCN1CCCCC1)(c1ccccc1)c1ccccc1,inactive,21.1 µM (active),inactive,inactive,inactive,inactive,inactive,inactive,inactive,inactive,inactive,inactive,inactive,inactive,–,–,–,–,–,–
CC1=CC[C@H](CC=O)C1(C)C,inactive,inactive,inactive,inactive,inactive,inactive,inactive,inactive,inactive,inactive,inactive,inactive,–,–,inactive,inactive,inactive,inactive,inactive,inactive
C[N+](C)(C)CC(O)CCl (stereo unspecified),inactive,inactive,inactive,inactive,inactive,inactive,inactive,inactive,inactive,inactive,–,inactive,inactive,inactive,inactive,–,–,–,inactive,–
CN(C)CCOCCN(C)CCO,inactive,inactive,inactive,inactive,inactive,inactive,inactive,inactive,inactive,inactive,inactive,–,–,inactive,inactive,inactive,–,–,inactive,–
OC[C@@H](O)[C@H](O)[C@@H](O)[C@@H](O)CO,inactive,inactive,inactive,inactive,inactive,inactive,inactive,inactive,inactive,inactive,inactive,inactive,inactive,inactive,–,–,–,–,inactive,–
CCCCCCCCCCCCC1CO1 (stereo unspecified),inactive,inactive,inactive,inactive,inactive,inactive,inactive,inactive,inactive,inactive,inactive,inactive,inactive,inactive,inactive,inactive,–,–,–,–
CCCCCCCCC(=O)OCC,inactive,inactive,inactive,inactive,inactive,inactive,inactive,inactive,inactive,inactive,inactive,inactive,inactive,inactive,inactive,inactive,–,–,inactive,–
FC(F)(F)/C(=N\OCC1OCCO1)c1ccc(Cl)cc1,inactive,inactive,inactive,inactive,inactive,inactive,inactive,inactive,inactive,inactive,inactive,inactive,–,inactive,–,–,–,–,inactive,inactive
CCOC(=O)CCc1ccccc1,inactive,inactive,inactive,inactive,inactive,inactive,inactive,inactive,inactive,inactive,–,inactive,–,inactive,inactive,inactive,–,–,inactive,inactive
CC(=O)OCC(=O)[C@@]1(O)[C@H](OC(C)=O)C[C@H]2[C@@H]3CCC4=CC(=O)C=C[C@]4(C)[C@@]3(F)[C@@H](O)C[C@@]21C,inactive,inactive,inactive,inactive,inactive,inactive,inactive,inactive,inactive,inactive,inactive,inactive,inactive,inactive,inactive,inactive,–,inactive,inactive,–
CCOC(=O)OCC/C(SC(=O)OCC)=C(\C)N(C=O)Cc1cnc(C)nc1N,inactive,inactive,inactive,inactive,inactive,inactive,inactive,inactive,inactive,inactive,inactive,–,–,inactive,–,–,–,–,inactive,inactive
CC(=O)OC(C(=O)c1ccccc1)c1ccccc1 (stereo unspecified),inactive,inactive,inactive,inactive,inactive,inactive,inactive,inactive,inactive,inactive,inactive,inactive,inactive,inactive,inactive,–,inactive,–,–,–
CNC(=O)NC,inactive,inactive,inactive,inactive,inactive,inactive,inactive,inactive,inactive,inactive,–,–,inactive,inactive,–,inactive,inactive,inactive,inactive,–
CCCCCC1Nc2cc(C(F)(F)F)c(S(N)(=O)=O)cc2S(=O)(=O)N1 (stereo unspecified),inactive,inactive,inactive,inactive,inactive,inactive,inactive,inactive,inactive,inactive,–,–,inactive,inactive,inactive,inactive,–,–,inactive,inactive
O=c1[nH]c(=O)c2ccccc2o1,inactive,inactive,inactive,inactive,inactive,inactive,inactive,inactive,inactive,inactive,inactive,inactive,inactive,inactive,–,–,inactive,–,–,–
CCC1COC(=O)O1 (stereo unspecified),inactive,inactive,inactive,inactive,inactive,inactive,inactive,inactive,inactive,inactive,–,–,inactive,inactive,–,inactive,inactive,–,inactive,inactive
C=CCOC(=O)c1ccc(C(=O)OCC=C)c(C(=O)OCC=C)c1,inactive,inactive,inactive,inactive,inactive,inactive,inactive,inactive,inactive,inactive,inactive,inactive,inactive,inactive,inactive,inactive,–,–,inactive,inactive
CCCC(C)CC (stereo unspecified),inactive,inactive,inactive,inactive,inactive,inactive,inactive,inactive,inactive,inactive,inactive,inactive,inactive,inactive,–,inactive,–,–,inactive,–
